Experimental data: ChEMBL document CHEMBL3988442, “University of Dundee, Small-Polar-MMV Screening Library” (2021)

Biological target: T1, Methionyl-tRNA synthetase, putative (Leishmania donovani (strain BPK282A1)) (UniProt E9BF75)
T1 sequence (whole entry): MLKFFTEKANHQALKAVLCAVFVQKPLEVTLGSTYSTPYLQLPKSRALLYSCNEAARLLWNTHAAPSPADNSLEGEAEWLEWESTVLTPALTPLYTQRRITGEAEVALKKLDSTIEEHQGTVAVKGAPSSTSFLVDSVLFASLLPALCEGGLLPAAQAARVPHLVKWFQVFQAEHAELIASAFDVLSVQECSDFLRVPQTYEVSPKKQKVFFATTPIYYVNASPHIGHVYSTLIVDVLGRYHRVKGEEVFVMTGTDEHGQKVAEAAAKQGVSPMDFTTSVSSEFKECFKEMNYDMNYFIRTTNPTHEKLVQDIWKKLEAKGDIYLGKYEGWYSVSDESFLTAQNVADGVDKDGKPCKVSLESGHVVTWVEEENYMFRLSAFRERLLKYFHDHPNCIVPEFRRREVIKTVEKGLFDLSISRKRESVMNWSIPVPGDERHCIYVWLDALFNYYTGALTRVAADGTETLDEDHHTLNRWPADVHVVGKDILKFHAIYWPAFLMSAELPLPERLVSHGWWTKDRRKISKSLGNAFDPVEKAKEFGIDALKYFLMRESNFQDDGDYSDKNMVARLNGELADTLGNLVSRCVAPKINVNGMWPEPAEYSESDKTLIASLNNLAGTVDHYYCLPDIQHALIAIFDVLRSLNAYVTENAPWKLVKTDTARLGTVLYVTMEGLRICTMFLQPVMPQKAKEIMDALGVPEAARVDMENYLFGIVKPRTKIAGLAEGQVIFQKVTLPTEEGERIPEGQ
Test: Leishmania donovani Methionine tRNA synthetase (LdMetRS):v7. Dose response assay
Assay type: functional
Parameters: conc 80 nM, time 150 minutes

CS(=O)(=O)N1CCN(c2ccc3ccc(C(=O)NCCn4cccn4)cn23)CC1
PXC50 (BOTTOM 1.569537618, HILLSLOPE 2.334941078, MAX_EFFECT 65.07177033, TOP 65.29640188): 4.95
PXC50 (BOTTOM 7.030389685, HILLSLOPE 2.531896239, MAX_EFFECT 68.73857404, TOP 69.44063033): 4.79

CC(C)C[C@H](N)COc1ccc(OCc2ccccc2)c(F)c1
PXC50 (MAX_EFFECT 25.05175983): < 4
PXC50 (MAX_EFFECT 28.78464819): < 4

Cc1nc(N2CCC(NS(C)(=O)=O)CC2)c2c(-c3cccs3)csc2n1
PXC50 (MAX_EFFECT 36.61616162): < 4
PXC50 (MAX_EFFECT 37.24489796): < 4

O=c1nc(NCCCNCc2cc(Br)cc(Br)c2)[nH]c2ccsc12
PXC50 (BOTTOM 2.299047881, HILLSLOPE 2.649797199, MAX_EFFECT 103.7296037, TOP 100.0081261): 6.16
PXC50 (BOTTOM 10.20336465, HILLSLOPE 2.013529983, MAX_EFFECT 101.8604651, TOP 99.90152213): 6.19

Cc1nc(N2CCNC(=O)CC2)c2c(CC(C)C)csc2n1
PXC50 (MAX_EFFECT 6.557377049): < 4
PXC50 (MAX_EFFECT 9.625668449): < 4

Cc1nc(N2CCN(c3ncccn3)CC2)c2c3c(sc2n1)CCCC3
PXC50 (MAX_EFFECT 19.78609626): < 4
PXC50 (MAX_EFFECT 20.21857923): < 4

CCc1nc(NCCCN(C)C)c2c3c(sc2n1)CCC3
PXC50 (MAX_EFFECT 11.05527638): < 4
PXC50 (MAX_EFFECT 11.54791155): < 4

O=C1CN(c2nc(-c3cccs3)nc3sc4c(c23)CCCC4)CCN1
PXC50 (MAX_EFFECT 29.33333333): < 4
PXC50 (MAX_EFFECT 31.74603175): < 4

Nc1noc2ccc(-c3cnc4ccc(NCCN5CCOCC5)nn34)cc12
PXC50 (MAX_EFFECT -0.438596491): < 4
PXC50 (MAX_EFFECT -1.041666667): < 4

CS(=O)(=O)N1CCN(c2ccc3ncc(C(=O)NC4CCCC4)cn23)CC1
PXC50 (MAX_EFFECT 7.456140351): < 4
PXC50 (MAX_EFFECT 9.895833333): < 4

CS(=O)(=O)N1CCN(c2ccc3ccc(C(=O)NC4CCCC4)nn23)CC1
PXC50 (MAX_EFFECT 4.387568556): < 4
PXC50 (MAX_EFFECT 8.612440191): < 4

O=C(O)C1CCCN1c1nc(-c2ccc(Cl)c(Cl)c2)cc(C(F)(F)F)n1 (stereo not drawn)
PXC50 (MAX_EFFECT 9.660574413): < 4
PXC50 (MAX_EFFECT 10.44386423): < 4

O=C(O)C1CCCN1c1nc(-c2ccc(Cl)cc2)cc(C(F)(F)F)n1 (stereo not drawn)
PXC50 (MAX_EFFECT 7.310704961): < 4
PXC50 (MAX_EFFECT 9.138381201): < 4

CC(C)C[C@H](N)COc1ccccc1-c1ccccc1
PXC50 (MAX_EFFECT 19.82942431): < 4
PXC50 (MAX_EFFECT 21.32505176): < 4

Nc1noc2ccc(-c3cnc4ccc(NCCn5cccn5)nn34)cc12
PXC50 (MAX_EFFECT 13.59649123): < 4
PXC50 (MAX_EFFECT 13.74045802): < 4

Cc1nc(N2CC(N3CCCCC3C)C2)c2ccsc2n1 (stereo not drawn)
PXC50 (MAX_EFFECT 5.319148936): < 4
PXC50 (MAX_EFFECT 5.699481865): < 4

CC(C)C[C@H](N)COc1ccccc1-c1ccn(C)n1
PXC50 (MAX_EFFECT 7.660455487): < 4
PXC50 (MAX_EFFECT 10.87420043): < 4

O=c1cc(NCCCNCc2cc(C(F)(F)F)cs2)[nH]c2ccccc12
PXC50 (BOTTOM -2.424501326, HILLSLOPE 1.220462925, MAX_EFFECT 102.3310023, TOP 102.5192077): 5.71
PXC50 (BOTTOM -3.989177117, HILLSLOPE 1.235768434, MAX_EFFECT 100.0, TOP 101.1477832): 5.75

CS(=O)(=O)N1CCN(c2ccc3ccc(C(=O)NCC4CCCO4)cn23)CC1 (stereo not drawn)
PXC50 (BOTTOM -3.857720999, HILLSLOPE 1.705839216, MAX_EFFECT 57.40402194, TOP 63.01150798): 4.63
PXC50 (BOTTOM -4.829130924, HILLSLOPE 1.927262902, MAX_EFFECT 52.15311005, TOP 54.22060795): 4.86

Cc1nc(NCCCNS(C)(=O)=O)c2c3c(sc2n1)CCC3
PXC50 (MAX_EFFECT 6.914893617): < 4
PXC50 (MAX_EFFECT 9.844559585): < 4

Cc1nc(N2CCCC(O)C2)c2c3c(sc2n1)CCCC3 (stereo not drawn)
PXC50 (MAX_EFFECT 9.649122807): < 4
PXC50 (MAX_EFFECT 16.66666667): < 4

Cc1nc(N2CCN(c3ccccn3)CC2)c2c3c(sc2n1)CCCC3
PXC50 (MAX_EFFECT 22.61306533): < 4
PXC50 (MAX_EFFECT 22.85012285): < 4

COc1cccc(-c2cc(C(F)(F)F)nc(N3CCCC3)n2)c1
PXC50 (MAX_EFFECT 5.303030303): < 4
PXC50 (MAX_EFFECT 7.142857143): < 4

CCc1nc(NCc2ccccn2)c2cc(CC)sc2n1
PXC50 (MAX_EFFECT 4.176904177): < 4
PXC50 (MAX_EFFECT 4.522613065): < 4

CC(C)C[C@H](N)COc1ccccc1N1CCCC1=O
PXC50 (MAX_EFFECT 8.074534161): < 4
PXC50 (MAX_EFFECT 13.85927505): < 4

Cc1nc(N2CCC(O)CC2)c2c(-c3cccs3)csc2n1
PXC50 (MAX_EFFECT 8.905852417): < 4
PXC50 (MAX_EFFECT 9.319899244): < 4

CN(C)C(=O)N1CCN(c2ccc3ccc(C(=O)NC4CC4)cn23)CC1
PXC50 (BOTTOM 3.433705082, HILLSLOPE 1.394575879, MAX_EFFECT 54.57943925, TOP 100.0): 4.05
PXC50 (MAX_EFFECT 48.07256236): < 4

CCOC(=O)N1CCN(c2nc(C)nc3scc(-c4cccs4)c23)CC1
PXC50 (MAX_EFFECT 28.24427481): < 4
PXC50 (MAX_EFFECT 28.46347607): < 4

CS(=O)(=O)N1CCN(CC2OB(O)c3ccccc32)CC1 (stereo not drawn)
PXC50 (MAX_EFFECT 11.13207547): < 4
PXC50 (MAX_EFFECT 15.06849315): < 4
